What all share (design): scale not given: direction of the effect not stated beside the values
Assay [1] has as its target Protein translocase subunit SecA (Escherichia coli (strain K12)) (UniProt P10408). Briefly: Assay to Identify E. coli SecA ATPase Inhibitors. Type of assay: functional. The conditions noted are these: 30 µM.
Assay [2] has as its target T1, Ubiquitin-activating enzyme e1, putative (Leishmania donovani (strain BPK282A1)) (UniProt E9BSI1).
T1 sequence (whole entry): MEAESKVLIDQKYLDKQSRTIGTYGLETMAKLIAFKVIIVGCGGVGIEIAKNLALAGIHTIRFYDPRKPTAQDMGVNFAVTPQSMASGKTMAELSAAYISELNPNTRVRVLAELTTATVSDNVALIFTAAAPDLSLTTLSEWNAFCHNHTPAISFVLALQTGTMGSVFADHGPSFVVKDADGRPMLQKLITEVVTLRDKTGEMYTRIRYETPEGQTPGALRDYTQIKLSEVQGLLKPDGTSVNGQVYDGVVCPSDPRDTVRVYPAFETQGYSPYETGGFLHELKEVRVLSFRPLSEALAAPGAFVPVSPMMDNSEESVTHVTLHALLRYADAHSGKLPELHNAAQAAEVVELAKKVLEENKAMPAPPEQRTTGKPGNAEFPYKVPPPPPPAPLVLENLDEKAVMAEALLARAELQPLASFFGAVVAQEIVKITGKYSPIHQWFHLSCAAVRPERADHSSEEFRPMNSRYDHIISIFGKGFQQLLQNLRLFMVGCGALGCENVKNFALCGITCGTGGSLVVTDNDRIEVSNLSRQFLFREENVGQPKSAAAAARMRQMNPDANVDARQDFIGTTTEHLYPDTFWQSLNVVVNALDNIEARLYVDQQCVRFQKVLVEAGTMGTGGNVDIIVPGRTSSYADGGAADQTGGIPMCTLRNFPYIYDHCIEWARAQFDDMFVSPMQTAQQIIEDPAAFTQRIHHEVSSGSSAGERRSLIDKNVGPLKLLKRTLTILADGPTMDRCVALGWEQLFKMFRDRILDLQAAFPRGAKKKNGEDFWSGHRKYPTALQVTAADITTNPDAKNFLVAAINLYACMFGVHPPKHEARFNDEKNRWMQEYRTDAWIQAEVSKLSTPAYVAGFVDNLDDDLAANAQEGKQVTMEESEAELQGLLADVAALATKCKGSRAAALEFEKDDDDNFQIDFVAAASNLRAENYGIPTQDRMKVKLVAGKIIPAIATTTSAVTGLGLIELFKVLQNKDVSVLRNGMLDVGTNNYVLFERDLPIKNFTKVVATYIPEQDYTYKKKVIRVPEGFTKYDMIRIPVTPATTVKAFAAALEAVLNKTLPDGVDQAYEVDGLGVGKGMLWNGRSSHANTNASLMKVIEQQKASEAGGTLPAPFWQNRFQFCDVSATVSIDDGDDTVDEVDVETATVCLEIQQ
Briefly: Leishmania donovani Ubiquitin Activating Enzyme (LdE1). The conditions noted are these: 30 µM. In kind it is functional.

Assay [3] has as its target AMP-activated protein kinase, AMPK (Homo sapiens) (UniProt P54646+O43741+P54619+Q9UGJ0+Q9Y478+Q13131+Q9UGI9). Briefly: AMP-dependent Kinase enzyme assay. An in vitro enzyme assay that detects ADP turnover that is directly proportional to AMPK activity. This uses naive AMPK that is activated during the assay with MK-8722. In kind it is functional. The note with it: 30 µM.

For assay [4], the target named is Sialic acid-binding Ig-like lectin 9 (Homo sapiens) (UniProt Q9Y336). As to the kind of experiment: Hs-Siglec9 ALPHAscreen SOP 20170721. The note with it: 10 µM.
For assay [5], the system named is Trypanosoma cruzi. Briefly: Trypanosoma cruzi phosphomannomutase and mannose-1-phosphate guanylyltransferase assay. In kind it is functional. The conditions noted are these: 10 µM.
Assay [6] deals with T2, Arginase-2, mitochondrial (Homo sapiens) (UniProt P78540).
T2 sequence (whole entry): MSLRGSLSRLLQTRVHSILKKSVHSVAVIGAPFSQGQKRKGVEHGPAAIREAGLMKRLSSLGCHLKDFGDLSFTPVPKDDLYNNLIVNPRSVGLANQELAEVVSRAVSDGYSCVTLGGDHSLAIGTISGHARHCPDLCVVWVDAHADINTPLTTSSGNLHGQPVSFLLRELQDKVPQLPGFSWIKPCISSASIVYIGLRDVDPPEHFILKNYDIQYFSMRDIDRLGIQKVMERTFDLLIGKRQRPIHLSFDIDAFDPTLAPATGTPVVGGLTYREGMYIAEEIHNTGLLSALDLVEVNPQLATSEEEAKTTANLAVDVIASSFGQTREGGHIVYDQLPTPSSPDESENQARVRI
Briefly: in vitro enzyme assay to detect the production of urea directly proportional to the activity of Arginase II. Note: in the data most compounds retested in dose-response had high values. Type of assay: functional. The conditions noted are these: 33.3 µM.

The target of assay [7] is T3, Proteasome subunit beta (Trypanosoma cruzi) (UniProt O96673).
T3 sequence (whole entry): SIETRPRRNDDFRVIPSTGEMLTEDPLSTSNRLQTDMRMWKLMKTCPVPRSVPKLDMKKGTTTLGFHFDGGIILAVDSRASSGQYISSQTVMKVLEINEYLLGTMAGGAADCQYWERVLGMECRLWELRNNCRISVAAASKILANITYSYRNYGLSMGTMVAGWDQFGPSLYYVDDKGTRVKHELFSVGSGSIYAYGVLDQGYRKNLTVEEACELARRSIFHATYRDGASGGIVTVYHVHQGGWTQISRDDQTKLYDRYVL
Briefly: Trypanosoma cruzi proteasome chymotrypsin-like activity (TcProtChymo) assay. Note: in the data most compounds retested in dose-response had high values. Type of assay: functional. The conditions noted are these: 9.37 µM.

The species named for assay [8] is Homo sapiens. As to the kind of experiment: To identify inhibition of the IFN signalling (Jak-Stat) pathway via expression of an eGFP reporter gene under the control of an IFN-stimulated response element (ISRE) containing MxA promoter. In kind it is functional. The conditions noted are these: 30 µM. (Reporter assays use an easily measured gene product as a stand-in for the process of interest.)

The target in assay [9] is T4, Tyrosyl-tRNA synthetase, putative (Trypanosoma cruzi (strain CL Brener)) (UniProt Q4DSP6).
T4 sequence (whole entry): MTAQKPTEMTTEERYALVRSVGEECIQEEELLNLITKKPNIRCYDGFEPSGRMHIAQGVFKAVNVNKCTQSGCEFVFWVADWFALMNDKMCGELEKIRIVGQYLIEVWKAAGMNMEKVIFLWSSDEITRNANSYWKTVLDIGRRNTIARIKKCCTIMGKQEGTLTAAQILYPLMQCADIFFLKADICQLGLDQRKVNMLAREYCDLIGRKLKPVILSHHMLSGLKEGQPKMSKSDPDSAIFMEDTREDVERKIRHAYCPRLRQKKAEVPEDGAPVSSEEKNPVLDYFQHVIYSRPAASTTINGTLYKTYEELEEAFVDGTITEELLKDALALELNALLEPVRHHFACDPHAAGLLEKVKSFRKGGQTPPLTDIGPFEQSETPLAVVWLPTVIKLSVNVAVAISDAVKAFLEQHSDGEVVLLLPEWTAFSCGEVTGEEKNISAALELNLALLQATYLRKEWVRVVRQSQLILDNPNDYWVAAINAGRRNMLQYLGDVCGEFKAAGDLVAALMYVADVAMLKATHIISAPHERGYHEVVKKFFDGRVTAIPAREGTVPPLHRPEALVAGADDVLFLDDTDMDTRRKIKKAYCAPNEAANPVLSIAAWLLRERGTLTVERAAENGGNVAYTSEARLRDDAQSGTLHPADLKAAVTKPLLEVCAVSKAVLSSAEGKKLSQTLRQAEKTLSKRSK
Briefly: Trypanosoma cruzi tyrosyl tRNA synthetase (TcYRS) _High Tyrosine SOP. Note: in the data most compounds retested in dose-response had high values. The conditions noted are these: 30 µM. Type of assay: functional.

The target in assay [10] is T4, Tyrosyl-tRNA synthetase, putative (Trypanosoma cruzi (strain CL Brener)). Briefly: Trypanosoma cruzi tyrosyl tRNA synthetase (TcYRS) SOP. The note with it: 30 µM. Type of assay: functional.
Assay [11] concerns the target Chromo domain-containing protein 1 (Saccharomyces cerevisiae (strain ATCC 204508 / S288c) (Baker's yeast)) (UniProt P32657). As to the kind of experiment: ScCHD-1 Enzyme Inhibition Assay. Note: in the data most compounds retested in dose-response had high values. Type of assay: functional. The note with it: 30 µM.

For some of these results: Entries with a potency or affinity are not part of this list.

Chain of Sialic acid-binding Ig-like lectin 9 (Homo sapiens) (Q9Y336 whole entry): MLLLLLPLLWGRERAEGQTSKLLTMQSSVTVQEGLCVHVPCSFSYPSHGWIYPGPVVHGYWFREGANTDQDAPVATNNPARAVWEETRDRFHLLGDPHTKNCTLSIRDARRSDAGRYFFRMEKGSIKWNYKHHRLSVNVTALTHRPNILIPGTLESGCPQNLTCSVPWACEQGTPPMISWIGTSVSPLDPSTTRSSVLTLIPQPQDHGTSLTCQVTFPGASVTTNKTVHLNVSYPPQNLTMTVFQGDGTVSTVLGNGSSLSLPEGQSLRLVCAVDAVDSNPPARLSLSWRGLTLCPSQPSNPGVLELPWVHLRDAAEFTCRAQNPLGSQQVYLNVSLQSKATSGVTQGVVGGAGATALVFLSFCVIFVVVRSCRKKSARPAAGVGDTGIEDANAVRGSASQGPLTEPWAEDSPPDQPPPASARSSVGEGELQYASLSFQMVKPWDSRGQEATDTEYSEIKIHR
Chain of Chromo domain-containing protein 1 (Saccharomyces cerevisiae (strain ATCC 204508 / S288c) (Baker's yeast)) (P32657 whole entry, the tested form may be a part): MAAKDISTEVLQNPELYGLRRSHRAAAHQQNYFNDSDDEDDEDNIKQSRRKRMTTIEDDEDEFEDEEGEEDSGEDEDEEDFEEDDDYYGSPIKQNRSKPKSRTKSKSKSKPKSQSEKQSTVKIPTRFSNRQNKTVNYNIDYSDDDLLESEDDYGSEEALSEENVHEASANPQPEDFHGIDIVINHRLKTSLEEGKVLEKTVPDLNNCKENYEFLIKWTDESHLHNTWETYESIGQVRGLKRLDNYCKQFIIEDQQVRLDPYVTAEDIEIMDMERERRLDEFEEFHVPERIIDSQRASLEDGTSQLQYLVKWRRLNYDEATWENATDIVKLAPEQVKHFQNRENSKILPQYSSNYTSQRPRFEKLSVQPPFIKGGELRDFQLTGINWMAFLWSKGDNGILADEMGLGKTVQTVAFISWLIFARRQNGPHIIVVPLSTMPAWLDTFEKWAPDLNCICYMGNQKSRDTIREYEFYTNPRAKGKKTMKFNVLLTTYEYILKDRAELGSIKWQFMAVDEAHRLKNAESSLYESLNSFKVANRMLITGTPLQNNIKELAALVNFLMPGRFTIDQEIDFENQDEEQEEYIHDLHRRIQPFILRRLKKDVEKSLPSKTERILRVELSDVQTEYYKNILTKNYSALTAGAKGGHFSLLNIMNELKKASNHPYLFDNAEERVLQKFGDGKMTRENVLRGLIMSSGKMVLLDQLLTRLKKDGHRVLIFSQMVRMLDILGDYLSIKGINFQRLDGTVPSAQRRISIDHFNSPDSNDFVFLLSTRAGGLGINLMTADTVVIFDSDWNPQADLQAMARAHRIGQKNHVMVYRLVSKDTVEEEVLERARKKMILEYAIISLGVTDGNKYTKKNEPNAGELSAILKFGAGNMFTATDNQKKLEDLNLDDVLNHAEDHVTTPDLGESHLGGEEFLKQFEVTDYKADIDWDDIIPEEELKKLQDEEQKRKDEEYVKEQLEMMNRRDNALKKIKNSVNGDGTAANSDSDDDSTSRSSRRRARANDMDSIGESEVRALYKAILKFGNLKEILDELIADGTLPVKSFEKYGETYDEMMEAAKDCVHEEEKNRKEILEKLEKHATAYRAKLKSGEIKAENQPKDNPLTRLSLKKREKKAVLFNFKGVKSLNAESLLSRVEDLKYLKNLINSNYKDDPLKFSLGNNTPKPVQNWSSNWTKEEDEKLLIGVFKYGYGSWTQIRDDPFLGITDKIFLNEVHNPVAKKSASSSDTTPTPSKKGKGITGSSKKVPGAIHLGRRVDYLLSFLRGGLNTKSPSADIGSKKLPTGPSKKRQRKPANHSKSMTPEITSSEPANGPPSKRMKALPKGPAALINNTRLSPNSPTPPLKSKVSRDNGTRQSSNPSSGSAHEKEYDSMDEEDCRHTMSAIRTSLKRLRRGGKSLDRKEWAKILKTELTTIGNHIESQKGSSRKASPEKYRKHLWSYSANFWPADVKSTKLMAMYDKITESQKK
Chain of Protein translocase subunit SecA (Escherichia coli (strain K12)) (P10408 whole entry): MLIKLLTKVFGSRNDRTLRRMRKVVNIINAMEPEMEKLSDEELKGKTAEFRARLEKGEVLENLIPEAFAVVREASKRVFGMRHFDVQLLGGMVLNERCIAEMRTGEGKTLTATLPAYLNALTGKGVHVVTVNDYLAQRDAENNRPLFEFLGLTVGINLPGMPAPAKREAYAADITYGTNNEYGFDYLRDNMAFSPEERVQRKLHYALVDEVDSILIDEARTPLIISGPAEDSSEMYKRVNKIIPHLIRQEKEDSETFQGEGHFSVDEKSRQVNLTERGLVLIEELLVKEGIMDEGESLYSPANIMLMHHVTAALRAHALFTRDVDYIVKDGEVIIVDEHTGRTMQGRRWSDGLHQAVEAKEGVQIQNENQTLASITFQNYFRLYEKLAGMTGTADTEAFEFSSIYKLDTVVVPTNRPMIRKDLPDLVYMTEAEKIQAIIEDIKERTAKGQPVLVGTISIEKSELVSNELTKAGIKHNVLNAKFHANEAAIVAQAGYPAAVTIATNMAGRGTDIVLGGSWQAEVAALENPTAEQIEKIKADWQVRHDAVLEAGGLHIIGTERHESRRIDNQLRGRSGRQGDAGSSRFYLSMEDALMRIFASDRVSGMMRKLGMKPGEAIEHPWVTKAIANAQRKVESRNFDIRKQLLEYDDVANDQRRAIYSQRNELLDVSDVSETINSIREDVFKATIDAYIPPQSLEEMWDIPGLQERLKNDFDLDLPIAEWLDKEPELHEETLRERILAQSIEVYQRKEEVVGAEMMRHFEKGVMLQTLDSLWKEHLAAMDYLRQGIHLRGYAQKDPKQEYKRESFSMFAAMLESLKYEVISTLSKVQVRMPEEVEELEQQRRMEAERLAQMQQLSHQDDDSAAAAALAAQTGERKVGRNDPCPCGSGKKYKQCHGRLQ

In the case of `Cn1ncc2c1C(COCC1CC1)CN(Cc1nccs1)C2` (stereo not drawn), the Percent Effect in [1] is -1.87%; in [2], 15.6%; in [3], -6.52%; in assay [4], 0.425%; in assay [5], 1.87%; in [6] it was 5.81%. Moreover, the Percent Effect is 1.92% in [7]; 28.4% in assay [8]; 8.47% in assay [9]; 14.1% in assay [10]; -10.6% in assay [11].

For `CC1(C)Cc2ccccc2-c2nc(NCCO)[nH]c(=O)c21`, the Percent Effect is -5.03% in assay [1]; 13.2% in assay [2]; 56% in assay [3]; 4.58% in assay [4]; -3.02% in assay [5]; 3.55% in assay [6]. The Percent Effect in [7] was 20%; in assay [8], 31.2%; in [9] it was 6.38%; in assay [10], 13%; in assay [11] it was -12.3%.

With `O=C(Nc1cccc(CNCc2cccs2)c1)C1CCCC1`, the Percent Effect in [1] was -4.41%; in assay [2], 13.2%; in assay [3], -0.852%; in assay [4], -3.26%; in assay [5] it was 2.15%; in [6], -2.16%. The Percent Effect in [7] was 2.45%; in [8], 3.75%; in assay [9], 6.4%; in [10], 18.5%; in assay [11], -4.46%.

As for `CC(C)c1cc(NCC(O)c2ccc(F)cc2)n2nccc2n1` (stereo not drawn), the Percent Effect in assay [1] is -2.04%; in assay [2] it was 2.7%; in assay [3], 10.8%; in assay [4], 1.77%; in assay [5], 1.35%; in assay [6], -4.29%. Moreover, the Percent Effect in [7] turned out to be 3.97%; in assay [8], 38.1%; in [9], 2.65%; in [10], 7.32%; in assay [11], 4.86%.

For `Cc1cccc(C)c1OCCC(=O)N1CCC(c2nncn2C)CC1`, the Percent Effect is -6.09% in assay [1]; 23.4% in assay [2]; 3.3% in assay [3]; 8.75% in assay [4]; 6.74% in assay [5]; -2.49% in [6]. The Percent Effect in [7] was 6.76%; in assay [8] it was 4.85%; in assay [9], 6.8%; in assay [10], 21.9%; in [11] it was -8.79%.

Turning to `CCC(=O)N1CCC(Cc2ccccc2-c2ccccc2)(C(N)=O)C1` (stereo not drawn), the Percent Effect in [1] was -3.32%; in assay [2], 13.3%; in assay [3] it was 10.4%; in assay [4] it was -2.64%; in assay [5] it was 3.94%; in assay [6], 7.69%. In addition, the Percent Effect is 8.37% in assay [7]; 16.6% in [8]; 1.06% in assay [9]; 16.7% in [10]; -4.71% in assay [11].

For the molecule `COc1ccc(NC(=O)c2ccc[nH]2)c(N2CCN(C(C)=O)CC2)n1`, the Percent Effect in assay [1] is -1.32%; in [2], 10.8%; in assay [3], -4.59%; in assay [4], -2.38%; in [5], 0.781%; in assay [6], 37.1%. Moreover, the Percent Effect in assay [7] is 7.18%; in [8], -7.2%; in [9], 6.93%; in [10], 13.4%; in assay [11], -6.01%.

In the case of `Cc1ncc(CNC(=O)c2nn(C)c3c2CS(=O)(=O)CC3)s1`, the Percent Effect is -3.9% in [1]; 9.33% in assay [2]; 3.53% in assay [3]; 5.84% in assay [4]; 3.73% in assay [5]; -6.16% in [6]. The Percent Effect in assay [7] was 13.3%; in assay [8], 4.95%; in [9] it was 9.52%; in assay [10], 12.8%; in assay [11], -9.87%.

The values are drawn from ChEMBL document CHEMBL3988442, “University of Dundee, Small-Polar-MMV Screening Library” (2021).
